Reference: ChEMBL document CHEMBL3988442, “University of Dundee, Small-Polar-MMV Screening Library” (2021)
In all, about 48,000 compounds went through this assay and about 13,000 (27%) showed an effect of 50% or more. This is one part of the list.

test system: Wolbachia pipientis; assay: Anti-Wolbachia Cell-Based Screen; type: functional; parameters: scale not given: in the data most compounds retested in dose-response had high values; conditions: 5 µM

Row | SMILES | Percent Effect [%]
1 | OCCOCCN1CCCC1c1nc2cc(F)ccc2[nH]1 (stereo unspecified) | -0.6121
2 | O=C(C1CCN(c2nc3nc[nH]c(=O)c3s2)CC1)N1CCCCC1 | 84.01
3 | COC[C@H]1CN(CC2CC2)C(=O)[C@@H]2CCN(Cc3ccoc3)CC[C@H]12.O=C(O)C(F)(F)F | -27.64
4 | CC(C)NC(=O)C[C@H]1[C@H]2CN(C(=O)Cc3ccccn3)C[C@@H]12.O=C(O)C(F)(F)F | 0.3737
5 | Cc1ccc2c(c1)CCCN2C(=O)c1cncc(Br)c1 | 3.118
6 | CCSc1nc(N)c(NC(=O)c2ccc(C)cc2)c(=O)[nH]1 | -2.31
7 | COCC(=O)N1CCC(c2cc(N(C)C)cc(C)n2)CC1 | 144.6
8 | CCn1c(C2CCN(C(=O)c3cc(Cl)no3)CC2)nn(C)c1=O | 81.76
9 | O=C1CC(C(=O)O)C2(CCN(C(=O)Nc3ccccc3Cl)CC2)N1 (stereo unspecified) | 8.972
10 | Cn1cnc2c1C(C(=O)N1CCOCC1)N(C(=O)c1ccccc1)CC2 (stereo unspecified) | 1.78
11 | CC(C)(NC(=O)Cc1ccccc1F)C(C)(C)C(=O)O | 10.54
12 | CC(NC(=O)NCC(C)(C)O)c1ccc(-c2ccncc2)cc1 (stereo unspecified) | -1.867
13 | Cc1ccccc1CN(CCN(C)C)Cc1ncc[nH]1 | -7.334
14 | CC(C)CN(Cc1ccccn1)Cc1ccccc1OCC(=O)O | 7.517
15 | O=C(Nc1ccccn1)C1=NN(c2ccccc2)C(=O)CN1 | -0.4273
16 | Cc1cc(NC(=O)CN2CCCC2c2noc(C3CC3)n2)on1 (stereo unspecified) | 2.122
17 | CCC(C)NC(=O)c1coc(COc2cccc(F)c2)n1 (stereo unspecified) | -23.89
18 | Cc1ccc(-c2cc(C(=O)N(C)Cc3noc4c3CCCC4)[nH]n2)o1 | 119
19 | Cc1nn(C)c(N2CCOCC2)c1CNC1CCS(=O)(=O)C1 (stereo unspecified) | -13.17
20 | CC(=O)Nc1cccc2c1ccn2CC(=O)Nc1nc[nH]n1 | 99.64
21 | O=C(c1cccnc1)N1CCOC(c2ccc(-c3cncnc3)cn2)C1 (stereo unspecified) | 91.28
22 | CC(C)CN1C[C@@H]2C(=O)N(C)C3(CCN(C(=O)C(C)C)CC3)[C@@H]2C1.O=C(O)C(F)(F)F | 15.99
23 | CCCn1cnnc1CNC(=O)C1COc2c(cccc2OC)C1 (stereo unspecified) | -10.56
24 | NC(=O)C1CCN(CC(=O)N(Cc2ccccc2)Cc2nccs2)CC1 | 113.3

Row | SMILES | Percent Effect [%]
25 | CC1CN(C)CCN1C(=O)c1ccn(-c2cccc(Cl)c2)n1 (stereo unspecified) | -2.456
26 | CC1CN(C)CCN1C(=O)c1cnn(-c2cccc(Cl)c2)c1 (stereo unspecified) | 91.23
27 | Cn1ccc(C(=O)N2CCCC(c3cc(O)n(C)n3)C2)n1 (stereo unspecified) | 89.67
28 | CN1N=C(C(=O)Nc2cc(F)ccc2OCC2CCCO2)CCC1=O (stereo unspecified) | 0.7919
29 | COCC(=O)N1CCC2(CC1)COCCN2CCN(C)C.O=C(O)C(F)(F)F.O=C(O)C(F)(F)F | -13.01
30 | CS(=O)(=O)N1CCOCC2(CCN(Cc3ccoc3)CC2)C1.O=C(O)C(F)(F)F | 115.7
31 | CCCc1cc(=O)[nH]c(-c2cccc(CN3CCN4CCCC4C3)c2)n1 (stereo unspecified) | -7.506
32 | O=C(c1ccco1)N(c1ccc(F)cn1)C1CCOCC1 | 7.992
33 | COCc1nc(C(=O)N2CCCC2c2noc(C(C)C)n2)cs1 (stereo unspecified) | -1.506
34 | Cn1cc(CN2CCCN(C(=O)c3cc[nH]n3)CC2)cn1 | -7.081
35 | Cc1cc(CN(C)C(=O)c2cccc(CCC(C)(C)O)c2)no1 | 3.557
36 | O=C(c1cnc(C2CC2)nc1)N1CCCC(c2nccs2)C1 (stereo unspecified) | 70.5
37 | CCn1cc(N2Cc3nc(N4CCN(C)CC4)ncc3C2=O)cn1 | -2.562
38 | CN(Cc1ccc(Cl)s1)C(=O)c1cccc(OCC(N)=O)c1 | -4.963
39 | CCn1cnnc1C1CCN(C(=O)c2ccnc(N(C)C)c2)CC1 | 117.4
40 | COCCN1CCN(C(=O)C(c2cccc(F)c2)N(C)C)CC1 (stereo unspecified) | -2.953
41 | c1ccc(OCCN2CCCC(c3noc(C4CC4)n3)C2)cc1 (stereo unspecified) | -2.8
42 | Cc1nn(C)c2nc(N(Cc3ccccc3)CC3CCCO3)sc12 (stereo unspecified) | 6.104
43 | CCCNC(=O)c1cc2c(c3ccccc3n2C)n1C(=O)N(C)C | -57.33
44 | CCC(=O)N1CCC(Cc2cc(Nc3ncccn3)ncn2)CC1 | 93.47
45 | CN1CCCc2cc(-c3cncn3CCNC3CCS(=O)(=O)C3)ccc21.Cl (stereo unspecified) | 82.25
46 | O=C(NCCOc1ccc2c(c1)OCO2)N1CCCC(CO)C1 (stereo unspecified) | 85.49
47 | OCCN(Cc1cccnc1)c1ncc(Br)cn1 | -8.725
48 | O=C(c1cccnc1)N1CCOC(CCCc2ccccc2)C1 (stereo unspecified) | 4.666

Row | SMILES | Percent Effect [%]
49 | COc1cc(CN2CC(=O)N(c3ccc(C)cc3)CC2C)cc(OC)c1 (stereo unspecified) | -3.228
50 | COc1ccc(C(C)NCCc2ccc(NC(C)=O)cc2)c(OC)c1 (stereo unspecified) | 110.9
51 | CCN1CC2(CC1=O)CN(Cc1ccco1)CCN(C(=O)N(C)C)C2.O=C(O)C(F)(F)F (stereo unspecified) | 1.855
52 | Cc1nccn1-c1cc(CNC(=O)c2ccnc(N(C)C)c2)ccn1 | 25.84
53 | O=C(Cc1ccccn1)N1CCN(C(=O)CC2CCCCC2)CC1 | 116.9
54 | OCC1(CCOc2ccccc2)CCN(c2ccc(Cl)cn2)CC1 | -3.583
55 | CCc1ccc(CN2CCC(CNS(=O)(=O)C3CC3)C2)nc1 (stereo unspecified) | -5.185
56 | COCCCNC(=O)NCc1ccc(N2CCOC(C)C2)nc1 (stereo unspecified) | -2.359
57 | CC(C)N1CCc2ncn(C(C)C)c2C1C(=O)N1CCN(C)CC1 (stereo unspecified) | -12.1
58 | CCc1ccc(C(=O)O)cc1S(=O)(=O)N(C)c1cccc(C#N)c1 | -20.44
59 | Cc1ccoc1C(=O)N1CC[C@@]2(C[C@H](NS(C)(=O)=O)CCO2)C1 | -10.72
60 | CCc1nccn1C1CCCN(C(=O)c2ccc(-n3ccnc3)cc2)C1 (stereo unspecified) | 94.46
61 | FC(F)(F)C1CN(Cc2cccc(-c3ccccn3)c2)CCO1 (stereo unspecified) | 75.31
62 | Cn1cc(CN2CCc3ccc(=O)n(CC4CC4)c3CC2)cn1 | 115.2
63 | CCn1c(N)nc2cc(C(=O)NCCc3ccccc3C)cnc21 | -8.06
64 | Cc1nonc1C(=O)N1CC[C@@]2(O)CCN(C3CCCCC3)C[C@H]2C1 | -5.278
65 | O=S(=O)(c1cccnc1)N1C[C@@H]2CC[C@H](C1)N(Cc1ccccc1)C2 | -31.29
66 | O=C(C1CCN(c2snc3ccccc23)CC1)N1CCCCCC1 | 0.1158
67 | CS(=O)(=O)N1C[C@@H](NC(=O)c2ccno2)[C@@H]2OCCC[C@@H]21 | 112.1
68 | CCCN1CCC(N2CCN(c3cc(C)nc(C)c3)CC2)CC1 | -11.77
69 | CCN1C(=O)C(c2ccccc2)CC12CCN(c1ncccn1)CC2 (stereo unspecified) | -1.132
70 | Cc1noc(C)c1CNC(=O)N(C1CC1)C(C)c1ccco1 (stereo unspecified) | -2.539
71 | COc1ccc2c(c1)C(C(=O)N(C)CCCc1nccn1C)CC(=O)N2 (stereo unspecified) | 9.372
